Our source for the B-score values is PubChem BioAssay AID488922 (Johns Hopkins Ion Channel Center, 2010).

Hit rate of the full screen: of about 310,000 compounds, about 3,800 (1.2%) were called active. The sample holds actives, similar compounds and a random draw of the others, so the mix is not that of the screen.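 Rule for the calls: active = ratio B-score over 3 SD below the library mean, with starting fluorescence within 5 SD of its mean; inactive = the rest, inconclusive results apart.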

In the assay the target is Potassium channel subfamily K member 9 (Homo sapiens) (UniProt Q9NPC2). Nature of the assay: blockers of human TASK-3 (KCNK9) channel – HEK293 cells, thallium flux, primary screen (AID 488922).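 For B-score: negative B-score means less thallium flux so channel inhibition.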 The conditions noted are these: HEK293 KCNK9, FluxOR thallium flux fluorescence, at 10 µM; active compounds read low.
Chain of Potassium channel subfamily K member 9 (Homo sapiens) (Q9NPC2 whole entry, looked up): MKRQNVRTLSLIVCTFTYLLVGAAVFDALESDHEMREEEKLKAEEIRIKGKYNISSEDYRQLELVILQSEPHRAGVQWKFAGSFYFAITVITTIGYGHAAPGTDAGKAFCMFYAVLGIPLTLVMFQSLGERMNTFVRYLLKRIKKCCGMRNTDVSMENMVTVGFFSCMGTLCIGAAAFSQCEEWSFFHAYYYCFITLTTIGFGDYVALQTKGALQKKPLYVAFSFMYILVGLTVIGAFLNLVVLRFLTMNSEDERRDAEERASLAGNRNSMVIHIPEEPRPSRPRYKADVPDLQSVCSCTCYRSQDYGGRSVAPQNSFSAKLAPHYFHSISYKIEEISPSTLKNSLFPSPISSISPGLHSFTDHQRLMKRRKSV
Turning to `CCOC(=O)C1SC2(C(F)(F)C(F)F)CC1(O)c1c(c(OC)c3occc3c1OC)O2` (stereo not given), the B-score was -8.55 (active). Next, `NC(=O)Nc1cccc(C(F)(F)F)c1`: “inactive”.

`CCOP(=S)(OCC)C(O)CCCCCn1c(=O)c(F)cn(C2CCCO2)c1=O` (stereo not given): the B-score entry was “inactive”. Next, `O=C(O)CCn1cc(C=C2C(=O)NC(=S)NC2=O)c(-c2cccc(Br)c2)n1`: “inactive”. `CCCCn1c(O)c(C(CC)=NCc2ccco2)c(=O)[nH]c1=O`: the B-score entry was “inactive”. To `CN(C)CC1CCCCC1OC(=O)c1ccc(Cl)c(Cl)c1` (stereo not given) belongs “inactive”. Next, `CCN(CC)C(=O)Oc1ccc(NC(=O)N2CCOCC2)cc1`: “inactive”. As for `CCCCCCCCCCCCn1ccc(=N)cc1`, the B-score is -10.8 (active). In the case of `Cc1ccc(-c2nc3ccccc3c(=O)n2-c2ccc(Br)cn2)cc1`, the B-score result is “inactive”. Regarding `CCOP(=O)(OCC)C(NC(=O)c1ccc(OC)cc1)C(Cl)(Cl)Cl` (stereo not given), the B-score entry is “inactive”. Consider `COC(=O)C1=C(c2cc3ccccc3s2)C[C@@H]2CC[C@H]1N2C(=O)NC(C)C`, for which the B-score entry is “inactive”.

Consider `CC1=C2C(=O)C3C(CC=C4CC(OC5OC(O)C(O)C(O)C5CO)CCC43C)C2CCC12OC1CC(C)CNC1C2C` (stereo not given), for which the B-score entry was “inactive”. To `CCOC(=O)c1c(C)c(C(=O)N2CCC3(CC2)OCCO3)c(C)n1CC` belongs “inactive”; to `COc1cc(Cn2c(N)c(C(=O)NCc3ccco3)c3nc4ccccc4nc32)cc(OC)c1OC`, “inactive”. As for `CCCCCCN=C(CC)c1c(O)n(CCCC)c(=O)[nH]c1=O`, the B-score was -12.7 (active).

Regarding `CCC(=NCCCO)c1c(O)n(-c2ccc(OC)cc2)c(=O)[nH]c1=O`, the B-score result is “inactive”. With `CC(C)(C)c1ccc(CN2C(=O)CN=C(c3ccccc3)c3ccccc32)cc1`, the B-score is -12.7 (active). To `O=C1CC(=O)N(Cc2ccccc2)C(=O)N1CCCCCCN1C(=O)CC(=O)N(Cc2ccccc2)C1=O` belongs “inactive”. As for `CCN1CCN(c2nc3c(c(=O)[nH]2)CCC3)CC1`, the B-score result is “inactive”. Next, `C=CCN1C(=O)NC(=O)/C(=C/c2ccc(OCC(=O)Nc3ccc(C)cc3)cc2)C1=O`: “inactive”.
